Laboratory results reported in PubChem BioAssay.
Several values for one entry are separate records, joined by “and”; a condition that tells them apart may be missing. Equal values may be shown once. Activity calls are given as the source filed them.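 How the source made its calls, unless noted: active means thallium flux through the channel raised or lowered by more than 3 SD from vehicle-only wells, actives on both sides; inactive means the rest.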

What was measured:
[1] = tested on: Hepatitis C virus NS3 helicase; experiment: blockers of NS3h binding to DNA – biochemical, fluorescence polarization, NIH Clinical Collection, primary screen (AID 743270; call rule not given here); details: NS3 helicase binding to Cy5-dT15 DNA, stronger effect = higher value, concentration not given here
[2] = molecular target: Single-stranded DNA-binding protein (Escherichia coli (strain K12)) (UniProt P0AGE0); experiment: SSB-ssDNA binding inhibitors – biochemical, fluorescence polarization, NIH Clinical Collection, counter-screen for HCV NS3 helicase inhibitor project (AID 743271; in the data active means inhibition above about 28%); details: E. coli SSB-DNA binding, stronger effect = higher value, concentration not given here
[3] = compounds distorting NS3 helicase fluorescence signal – biochemical, NIH Clinical Collection, artefact control for HCV NS3 helicase inhibitor project (AID 743272; call rule not given here;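 further: HCV NS3 helicase with a Cy5 labelled single stranded DNA probe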); details: fluorescence interference counterscreen, HCV NS3 helicase assay; stronger effect = lower value
[4] = Wnt pathway potentiators raising nuclear beta-catenin – imaging, WNT3A-conditioned medium, mouse C2C12, NPC library, primary screen (AID 1117326; in the data active means nuclear beta-catenin stimulation mostly above about 4.2%, no sharp cut-off; inactive means mostly below about 10%); details: stronger effect = higher value
[5] = stimulators of insulin release from INS-1E, primary screen, cell-based, 5 mM glucose, NPC library (AID 1117329;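 active means compound raises insulin release from rat beta cells at 5 mM glucose, no numeric limit stated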); details: rat INS-1E insulin secretion, at 10 µM, stronger effect = higher value
[6] = growth inhibition of GSK3B-pretreated HCT116 cells – cell-based, CellTiter-Glo, 0.2 to 20 µM (AID 1117336;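 active means compounds lowering colon cancer cell viability after pretreatment blocking the GSK3B kinase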); details: HCT116 viability after GSK3B inhibitor, at 20 µM, stronger effect = higher value
[7] = inhibition of endothelial tube formation, primary screen, imaging, VEGF stimulated, CD31 staining, tube area, NPC library (AID 1117340;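 active means compound that reduces growth-factor-driven endothelial tube area in a mixed cell culture, no cutoff stated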); details: VEGF-stimulated ADSC/ECFC co-culture, at 10 µM, stronger effect = higher value
[8] = GLP1 release stimulators, primary, NCI-H716, NPC library (AID 1117341;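 active means compound raises GLP1 secretion from the human gut endocrine cells, with no numeric limit stated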); details: NCI-H716 cells, at 10 µM, stronger effect = higher value
[9] = HCT116 colon cancer cell growth inhibition, primary screen, CellTiter-Glo luminescence, NPC library (AID 1117342;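 active means compounds that lower survival of HCT116 colon cancer cells in the luminescence readout, no numeric limit stated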); details: at 20 µM (top of the series)
[10] = reduced SW480 viability measured with CellTiter-Glo, NPC library, primary (AID 1117343;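 active means compounds that lower viability of the colon cancer cells in the luminescence readout, with no numeric limit stated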); details: CellTiter-Glo luminescence; at 20 µM (top of the series)
[11] = NPC library primary testing for decreased DLD-1 cell viability via CellTiter-Glo (AID 1117346;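 active means compounds that lower survival of DLD-1 colon cancer cells in the luminescence readout, no cutoff given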); details: DLD-1 viability, CellTiter-Glo luminescence; at 20 µM (top of the series)
[12] = molecular target: 6-phosphogluconate dehydrogenase, decarboxylating (Homo sapiens) (UniProt P52209); experiment: inhibition of human phosphogluconate dehydrogenase – biochemical, recombinant enzyme, NADPH absorbance, primary screen (AID 1159550;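 active means at least 20% inhibition of 6-phosphogluconate dehydrogenase activity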); details: recombinant 6PGD, NADPH absorbance 341 nm; at 10 µM; stronger effect = higher value
6-phosphogluconate dehydrogenase, decarboxylating (Homo sapiens), sequence (P52209 whole entry, looked up): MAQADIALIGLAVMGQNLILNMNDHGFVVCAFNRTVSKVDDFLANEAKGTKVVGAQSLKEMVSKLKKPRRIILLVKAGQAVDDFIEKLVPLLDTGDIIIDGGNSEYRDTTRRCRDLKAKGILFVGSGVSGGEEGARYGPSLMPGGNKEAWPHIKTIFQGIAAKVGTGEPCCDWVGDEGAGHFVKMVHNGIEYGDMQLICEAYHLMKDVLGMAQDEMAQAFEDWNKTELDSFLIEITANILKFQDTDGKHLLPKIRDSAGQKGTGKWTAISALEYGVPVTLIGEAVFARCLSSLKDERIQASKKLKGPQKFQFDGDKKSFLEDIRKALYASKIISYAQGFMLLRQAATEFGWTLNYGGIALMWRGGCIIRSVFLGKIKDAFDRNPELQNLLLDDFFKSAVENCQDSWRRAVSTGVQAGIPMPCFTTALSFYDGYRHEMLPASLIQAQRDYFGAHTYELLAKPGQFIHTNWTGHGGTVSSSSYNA

[13] = EMT-state selective cytotoxicity in co-culture – imaging, PC-3E GFP, TEM4-18 mCherry, primary screen (AID 1345086;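 active means compounds killing one labelled cell type while sparing the other, by normalised counts and ratio limits, not self-fluorescent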;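 on all read-outs here: cells exposed to compound for 72 h before imaging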;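 on red/green cell ratio (normalised): normalised mesenchymal count divided by normalised epithelial count so high means epithelial killing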); details: PC-3E GFP / TEM4-18 mCherry co-culture, imaging cell counts, at 1 µM; for red/green cell ratio (normalised): actives lie on both sides, counts scaled to control wells, 1 = unselective
[14] = MELAS cybrid and Rieske KO viability enhancers – cell-based, MELAS cybrids, Rieske KO mouse fibroblasts, CellTiter-Glo, primary screen (AID 1508586;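 active means mean z-score across replicates of 1.96 or higher in either the MELAS or the Rieske mutant cell line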;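 further: z relative to plate mean and SD of compound and empty wells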); details: low glucose
[15] = molecular target: NAD(+) hydrolase SARM1 (Homo sapiens) (UniProt Q6SZW1); experiment: blocking NAD cleavage by SARM1 SAM-TIR – cell lysate, NAD-Glo luminescence (AID 1508614;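 active means compound whose remaining NAD level is above about 45 nM, limit read from the data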); details: SAM-TIR HEK293T lysate NADase, at 1 µM, stronger effect = higher value
NAD(+) hydrolase SARM1 (Homo sapiens), sequence (Q6SZW1 whole entry, looked up, the tested form may be a part): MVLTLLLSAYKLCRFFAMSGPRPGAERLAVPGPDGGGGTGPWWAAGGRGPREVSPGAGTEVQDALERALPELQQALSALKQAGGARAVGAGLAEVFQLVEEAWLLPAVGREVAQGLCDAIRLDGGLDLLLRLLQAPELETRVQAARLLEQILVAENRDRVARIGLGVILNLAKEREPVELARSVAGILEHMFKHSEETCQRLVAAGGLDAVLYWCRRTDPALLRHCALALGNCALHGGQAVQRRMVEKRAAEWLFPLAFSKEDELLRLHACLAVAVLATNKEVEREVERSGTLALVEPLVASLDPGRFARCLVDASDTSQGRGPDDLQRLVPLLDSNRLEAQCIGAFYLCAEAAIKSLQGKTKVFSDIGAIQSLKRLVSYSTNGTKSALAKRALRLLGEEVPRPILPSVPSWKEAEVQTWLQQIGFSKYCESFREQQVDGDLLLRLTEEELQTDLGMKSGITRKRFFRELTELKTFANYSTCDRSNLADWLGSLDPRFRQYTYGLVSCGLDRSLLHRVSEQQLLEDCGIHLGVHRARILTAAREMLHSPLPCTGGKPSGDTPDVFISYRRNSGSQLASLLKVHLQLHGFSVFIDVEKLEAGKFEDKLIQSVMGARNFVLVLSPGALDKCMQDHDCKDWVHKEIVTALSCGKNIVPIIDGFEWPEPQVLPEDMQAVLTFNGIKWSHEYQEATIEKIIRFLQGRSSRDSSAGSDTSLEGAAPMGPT

[16] = molecular target: Mitogen-activated protein kinase 7 (Homo sapiens) (UniProt Q13164); experiment: Gal4-ERK5 driven luciferase induction – cell-based, HTS, primary screen (AID 1508626;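 active means luciferase signal above three times the same-plate solvent-only control wells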;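 further: luciferase driven by Gal4-ERK5 fusion binding five Gal4 sites before minimal TATA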); details: HeLa Gal4-ERK5 transactivation, 18 h, at 5 µM, stronger effect = higher value
Mitogen-activated protein kinase 7 (Homo sapiens), sequence (Q13164 whole entry, looked up, the tested form may be a part): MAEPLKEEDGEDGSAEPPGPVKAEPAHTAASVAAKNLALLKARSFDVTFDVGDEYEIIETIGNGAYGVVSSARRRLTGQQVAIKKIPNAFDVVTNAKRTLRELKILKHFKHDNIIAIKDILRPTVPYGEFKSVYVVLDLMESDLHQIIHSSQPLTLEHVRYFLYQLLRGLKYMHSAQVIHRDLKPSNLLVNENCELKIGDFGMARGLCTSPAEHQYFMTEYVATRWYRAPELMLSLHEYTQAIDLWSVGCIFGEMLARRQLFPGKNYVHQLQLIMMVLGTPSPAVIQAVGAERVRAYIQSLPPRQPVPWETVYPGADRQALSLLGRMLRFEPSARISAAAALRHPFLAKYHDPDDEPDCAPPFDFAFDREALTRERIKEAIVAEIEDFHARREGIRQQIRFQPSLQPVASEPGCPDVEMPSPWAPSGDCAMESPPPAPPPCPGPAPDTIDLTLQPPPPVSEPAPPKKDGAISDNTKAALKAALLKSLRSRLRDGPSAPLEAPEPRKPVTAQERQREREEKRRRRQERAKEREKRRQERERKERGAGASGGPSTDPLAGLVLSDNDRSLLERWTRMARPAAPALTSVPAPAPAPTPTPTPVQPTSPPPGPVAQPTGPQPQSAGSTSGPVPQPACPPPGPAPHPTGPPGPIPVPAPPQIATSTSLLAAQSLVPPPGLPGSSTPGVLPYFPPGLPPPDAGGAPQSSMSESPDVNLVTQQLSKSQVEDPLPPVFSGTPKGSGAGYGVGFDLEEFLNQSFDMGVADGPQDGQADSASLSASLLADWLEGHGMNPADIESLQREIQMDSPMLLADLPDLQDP

F380Y = experiment: BK channel mutant inhibitors and activators – cell-based, U2OS BacMam, thallium flux, beta subunits, selectivity assay, profiling panel (AID 1259406); details: U2OS BacMam BK variants, at 30 µM;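 further: initial slope of Thallos dye fluorescence rise after thallium is added; log ratio against the mean of 0.3% DMSO vehicle wells on the same plate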
F380Y/beta2Delta = experiment: as above; details: U2OS BacMam BK variants, at 30 µM
[17] = molecular target: Calcium-activated potassium channel subunit alpha-1 (Homo sapiens) + Leucine-rich repeat-containing protein 26 (Homo sapiens) (UniProt Q12791+Q2I0M4); experiment: as above; details: U2OS BacMam BK variants, F380Y/Slo1WT/gamma1, at 30 µM
Calcium-activated potassium channel subunit alpha-1 (Homo sapiens) + Leucine-rich repeat-containing protein 26 (Homo sapiens), sequence (Q2I0M4 whole entry, looked up, one chain of several): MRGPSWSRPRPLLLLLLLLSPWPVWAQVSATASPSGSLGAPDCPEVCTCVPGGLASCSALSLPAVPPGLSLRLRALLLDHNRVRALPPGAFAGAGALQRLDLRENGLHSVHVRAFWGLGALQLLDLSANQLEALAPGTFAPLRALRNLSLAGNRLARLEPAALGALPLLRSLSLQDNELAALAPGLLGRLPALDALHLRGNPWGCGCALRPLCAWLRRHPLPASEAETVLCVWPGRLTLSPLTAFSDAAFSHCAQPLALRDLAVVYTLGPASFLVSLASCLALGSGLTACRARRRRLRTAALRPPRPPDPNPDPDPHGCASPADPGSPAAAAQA

[18] = viability loss with induced miR-34 in A549 – imaging, A549 dox-inducible miR-34, nuclei and caspase counts, primary screen (AID 1347080;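 active means compounds whose cell count with miR-34 switched on is under 0.7 times the count with it off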); details: A549 miR-34 inducible, Hoechst nuclei count, 48 h
[19] = measured here: epithelial PC-3E GFP cell survival
[20] = measured here: mesenchymal TEM4-18 mCherry cell survival
[21] = MELAS cybrid survival, CellTiter-Glo 48 h, stronger effect = higher value
[22] = Rieske KO mouse fibroblast survival, CellTiter-Glo 72 h
[23] = stronger effect = lower value, cell number ratio, induced over uninduced
[24] = measured here: relative caspase fold change +Dox/-Dox
[25] = measured here: total cells with miR-34 induction, stronger effect = lower value
[26] = measured here: total cells without miR-34 induction

CC(N=C(NC#N)Nc1ccncc1)C(C)(C)C (stereo unspecified)
1.21: normalised cell number [13, 19]
inactive: inhibition [1] -0.22% | inhibition [2] 1.97% | fluorescence ratio [3] 0.95 | nuclear beta-catenin stimulation ([4]; at 10 µM) -0.6% | insulin secretion stimulation [5] 2.1% | viability decrease [6] -8.9% | tube area decrease [7] -9.6% | GLP1 secretion stimulation [8] -3.6% | inhibition of viability [9] 12.1% | viability decrease (inhibition) [10] -10.1% | viability decrease (inhibition) [11] 5.8% | inhibition [12] -10.6% | red/green cell ratio (normalised) [13] 1.42 | z-score [14, 21] 0.121 and 0.328 | remaining NAD [15] 10 nM | luciferase signal [16] 64 AU | log fold change Tl+ flux (F380Y) -0.0323 | log fold change Tl+ flux (F380Y/beta2Delta) 0.0089 | log fold change Tl+ flux [17] -0.0269
-1.6%: nuclear beta-catenin stimulation ([4]; stimulation, at 2 µM)
-0.266 and 0.371: z-score [14, 22]
1.72: normalised cell number [13, 20]

CN(C)CCC[C@@]1(c2ccc(F)cc2)OCc2cc(C#N)ccc21
9600 and 9400: cell count [18, 25]
1.13: normalised cell number [13, 19]
2.21 and 1.15: fold change [18, 24]
9420 and 10600: cell count [18, 26]
-0.0102 and -1.12: z-score [14, 22]
inactive: inhibition [1] -1.98% | inhibition [2] 6.83% | fluorescence ratio [3] 0.96 | nuclear beta-catenin stimulation ([4]; at 10 µM) 2.2% | viability decrease [6] 4.6% | tube area decrease [7] 3.6% | GLP1 secretion stimulation [8] 10.5% | inhibition of viability [9] -13.4% | viability decrease (inhibition) [11] 24.4% | inhibition [12] 8.36% | red/green cell ratio (normalised) [13] 0.99 | fold change [18, 23] 1.02 and 0.891 | z-score [14, 21] -0.471 and -0.676 | remaining NAD [15] 10 nM | log fold change Tl+ flux (F380Y) 0.0406 | log fold change Tl+ flux (F380Y/beta2Delta) 0.0188 | log fold change Tl+ flux [17] -0.0413
-0.7%: nuclear beta-catenin stimulation ([4]; stimulation, at 2 µM)
active: insulin secretion stimulation [5] 31.7% | viability decrease (inhibition) [10] 66.3%
1.12: normalised cell number [13, 20]

CCCCC1=NC2(CCCC2)C(=O)N1Cc1ccc(-c2ccccc2-c2nn[nH]n2)cc1
0.1%: nuclear beta-catenin stimulation ([4]; stimulation, at 2 µM)
7550 and 13800: cell count [18, 26]
-0.504: z-score [14, 22]
7090 and 11900: cell count [18, 25]
1.18: normalised cell number [13, 20]
inactive: inhibition [1] -3.56% | inhibition [2] 3.75% | fluorescence ratio [3] 1.03 | nuclear beta-catenin stimulation ([4]; at 10 µM) 1.9% | insulin secretion stimulation [5] 1.8% | viability decrease [6] -43% | tube area decrease [7] -17.7% | GLP1 secretion stimulation [8] -0.1% | inhibition of viability [9] -0.43% | viability decrease (inhibition) [10] -11.7% | viability decrease (inhibition) [11] -12.4% | inhibition [12] -3.55% | red/green cell ratio (normalised) [13] 1.43 | fold change [18, 23] 0.939 and 0.866 | z-score [14, 21] -0.829 | remaining NAD [15] 10 nM | luciferase signal [16] 56 AU | log fold change Tl+ flux (F380Y) 0.0685 | log fold change Tl+ flux (F380Y/beta2Delta) 0.0508 | log fold change Tl+ flux [17] -0.00804
0.82: normalised cell number [13, 19]
1.55 and 6.32: fold change [18, 24]
